Experimental data reported in PubChem BioAssay (NCI).
About 79,000 compounds went through this panel and 15% of them were active in at least one assay; those are over-represented in the sample as a whole. A number with no mark means an inactive call. Active and inactive are the calls of the source. Cut-off read from the data, not from the text of the source: active = growth inhibition above about 70%; inactive = the rest.

What was measured:
[1] = NCI Yeast Anticancer Drug Screen. Data for the rad50 strain (AID 155);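 note: 0% = growth of vehicle-only cultures of the same strain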; conditions: S. cerevisiae rad50 strain growth inhibition, stronger effect = higher value; at 50.0 µM unless noted
Summary of the method: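 Relative growth inhibition (compound vs vehicle) was measured in yeast with a defined repair-gene alteration.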

[2] = NCI Yeast Anticancer Drug Screen. Data for the mec2-1 strain (AID 157); conditions: S. cerevisiae mec2-1 strain, stronger effect = higher value; at 50.0 µM unless noted
Summary of the method: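 Each compound was tested on mec2-1 yeast, a strain altered in DNA damage repair or cell cycle control. Growth inhibition is reported relative to vehicle.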

[3] = NCI Yeast Anticancer Drug Screen. Data for the sgs1 mgt1 strain (AID 161);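 note: 0% = growth of cultures given vehicle only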; conditions: S. cerevisiae sgs1 mgt1 strain, stronger effect = higher value; at 50.0 µM unless noted
Summary of the method: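 Genetically altered yeast, compound exposure, growth inhibition relative to vehicle.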

[4] = NCI Yeast Anticancer Drug Screen. Data for the cln2 rad14 strain (AID 165);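 note: 0% = growth equal to vehicle treated cultures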; conditions: S. cerevisiae cln2 rad14 strain, stronger effect = higher value; at 50.0 µM unless noted
Summary of the method: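 Test compounds were added to cln2 rad14 yeast cultures; inhibition of growth was then determined by comparison with vehicle treatment.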

[5] = NCI Yeast Anticancer Drug Screen. Data for the bub3 strain (AID 167); conditions: S. cerevisiae bub3 mutant strain, stronger effect = higher value; at 50.0 µM unless noted
Summary of the method: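 Screening used yeast with an engineered genetic alteration affecting cell cycle control. Compound-exposed cultures were compared with vehicle cultures, and reduced growth was taken as inhibition.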

[6] = NCI Yeast Anticancer Drug Screen. Data for the mlh1 rad18 strain (AID 175); conditions: S. cerevisiae mlh1 rad18 strain growth inhibition, stronger effect = higher value; at 50.0 µM unless noted
Summary of the method: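 Inhibition values reflect reduced growth of mutant yeast versus vehicle-treated controls following compound exposure; the mutations affect DNA damage repair.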

Structure (SMILES)	growth inhibition [1]	growth inhibition [2]	growth inhibition [3]	growth inhibition [4]	growth inhibition [5]	growth inhibition [6]
CC(C)OC(=O)Nc1ccc(O)cc1	10.8%	-6.7%	-2.45%	-19.4%	-3.45%	-5.7%
COc1ccc(O)c2c1C(=O)CCCC2=O	3.65%	-0.75%	6.35%	-4.6%	4.05%	0.7%
O=C(Nc1cc(Cl)c(Cl)cc1Cl)C(=O)C(C(=O)c1ccccc1)C1OC(=O)c2ccccc21 (centres undefined)	-18.6%	-34.8%	-25.1%	-0.5%	-10.2%	-10.3%
CCNc1cc(Cl)c(C(=O)O)cc1[N+](=O)[O-]	-8.8%	20.9%	15.3%	-22.7%	-8.75%	-8.65%
O=C(Cc1ccccc1)SC(=O)Cc1ccccc1	-0.05%	28.8%	18.6%	-8.9%	39.4%	10%
O=C(O)C1C2CC=CCC21 (centres undefined)	13.4%	4.5%	11.8%	8.85%	12.2%	16.6%
CC(=O)O/N=C(\C(c1ccccc1)c1ccccc1)C1c2ccccc2-c2ccccc21	91.3% (active)	88.7% (active)	96.9% (active)	91.2% (active)	64.8%	96.2% (active)
CC(C)(C)OC(=O)C(=[N+]=[N-])C(=O)OC(C)(C)C	8.75%	1.5%	2.3%	-28.5%	-7.15%	17.7%
CC(=O)Nc1ccn(C2OC(CO)C(O)C2O)c(=O)n1 (centres undefined)	-3.6%	26.9%	0.05%	31.1%	-11.6%	8.3%
CCOC(=O)C1=CC(C(=O)OCC)=C2C=CC=C3C=CC=C1N32	7.75%	8.7%	25.9%	-1.65%	-18%	-2.95%
NC(=S)Cc1ccncc1	12.8%	6.15%	3.45%	1.15%	5.55%	2.65%
CCCCCCCCN1CCOCCOCCN(CCCCCCCC)c2nc(Cl)nc(n2)NCCOCCOCCNc2nc(Cl)nc1n2	7.8%	-16.1%	-21.8%	-9.7%	-5%	7.7%
CCCCC(C(=O)CCC(=O)Nc1ccc(Cl)c(Cl)c1)C(=O)C(C)C (centres undefined)	-7%	-18.8%	19.1%	-0.3%	8.4%	-2.4%
COc1ccc(CCn2c(=O)c3ccccc3n(C)c2=O)cc1	17.9%	-4.2%	13.2%	34.2%	41.6%	0.8%
[Mn+2].[NH-]C(Cc1ccc(O)cc1)C(=O)O.[NH-]C(Cc1ccc(O)cc1)C(=O)O (centres undefined)	0.35%	15.3%	-10.5%	-19.1%	0.95%	-13%
CC(=O)C[N+](C)(C)C	-12.9%	-17.1%	-14.8%	-7.45%	-20.8%	12.7%
O=C(O)C(=O)Nc1ccccc1	-4.45%	-15.5%	-5.5%	-34.8%	1.65%	-5.8%
O=[N+]([O-])c1cccc(C2=NN(c3ccccc3)C3c4cc(Br)ccc4OCC23)c1 (centres undefined)	-10.8%	-18.4%	-17.6%	2.45%	10.2%	-31.7%
CCN(CC)c1cc(C)c2cc(Cc3ccccc3)ccc2n1	35.2%	32.8%	23.9%	31.8%	65.1%	14.5%
